High-throughput results: PubChem, Fisher Drug Discovery Resource Center
An excerpt weighted towards active compounds, which were near 0.24% of everything screened.
mcGAS lum: inhibitors of mouse cGAS; Q8C6L5; recombinant cGAS, Kinase-Glo ATP depletion luminescence; inhibition, % at 12.5 µM; actives 0.15% (n = 160,000)
hcGAS inh: inhibitors of human cGAS; Q8N884; recombinant h-cGAS, ATP depletion, Kinase-Glo luminescence; inhibition, % at 12.5 µM; actives 0.081% (n = 290,000)
Target sequence (Q8N884 whole entry, looked up): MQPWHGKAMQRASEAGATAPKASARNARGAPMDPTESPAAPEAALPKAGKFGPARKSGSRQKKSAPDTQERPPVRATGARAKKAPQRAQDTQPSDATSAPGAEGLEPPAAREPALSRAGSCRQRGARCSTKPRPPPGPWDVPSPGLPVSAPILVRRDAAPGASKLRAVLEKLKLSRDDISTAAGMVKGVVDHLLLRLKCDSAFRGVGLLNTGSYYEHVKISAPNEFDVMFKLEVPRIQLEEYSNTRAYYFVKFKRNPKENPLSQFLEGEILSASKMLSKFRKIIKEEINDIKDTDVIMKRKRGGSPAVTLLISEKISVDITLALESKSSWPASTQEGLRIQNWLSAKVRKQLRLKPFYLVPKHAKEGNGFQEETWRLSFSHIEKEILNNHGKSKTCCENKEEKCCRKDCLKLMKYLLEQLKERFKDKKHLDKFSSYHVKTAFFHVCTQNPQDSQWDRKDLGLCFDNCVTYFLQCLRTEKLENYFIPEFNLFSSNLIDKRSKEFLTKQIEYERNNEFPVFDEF
NPYLR7 agonist: activates Aedes aegypti NPYLR7 receptor. actives 0.15% (n = 270,000). activation, % at 10 µM. HEK293T NPYLR7/Galpha15, GCaMP6s calcium fluorescence; in the data active = activation above about 40%
Hits are given with their value; i = inactive; nt = no result given; + = active, no number; ! = repeats disagree. Cut-off read from the data, not from the text of the source, unless noted: active = inhibition above about 40%; inactive = the rest.

SMILES	mcGAS lum	hcGAS inh	NPYLR7 agonist
COc1cc(C=C2COc3ccccc3C2=O)ccc1OCC#N	i	i	i
C=CCOCC(O)CN(Cc1ccc2c(c1)OCO2)Cc1ccc(C)s1 (centres undefined)	82.6	i	i
CCOC(=O)N1CCN(C(c2ccc(C)cc2)c2c(O)cc(C)n(CC)c2=O)CC1 (centres undefined)	nt	i	i
COc1cc(C=CC(=O)c2ccc3c(c2)OCCO3)cc(Br)c1O	i	i	144.6
O=C(Nc1ccc(F)cc1)Nc1ccc(Nc2ccc(-n3cccn3)nn2)cc1	i	i	i
COc1ccc2c(C)nc(N=C(N)N)nc2c1	nt	i	58.9
COc1ccc(C(=O)NCc2cc(F)cc3c(C)c(C)[nH]c23)o1	nt	i	i
COc1cccc2c1C(=O)c1ccccc1C2=O	i	i	i
COc1cc(C=C(C#N)S(=O)(=O)c2cc(Br)ccc2Br)cc(OC)c1	nt	i	i
Cc1cc(C)nc(SCc2cc(=O)c(OC(=O)Cc3ccc(Cl)cc3)co2)n1	i	i	i
Cc1ccccc1Cn1cnc2c(cnn2CCNC(=O)c2ccc3c(c2)OCO3)c1=O	i	i	i
O=C(O)CN(CC(=O)O)Cc1cc2c(-c3ccccc3C(=O)O)c3cc(CN(CC(=O)O)CC(=O)O)c(=O)cc-3oc2cc1O	i	i	nt
c1ccc(CN2CCN(CCNc3nc(CN4CCOCC4)nc4sc5c(c34)CCC5)CC2)cc1	i	i	i
CN1CCN(C2CCOCC2)CC12CCNC(=O)CC2 (centres undefined)	i	i	nt
CSc1ccc(C2CC(c3ccc(Cl)cc3)=Nc3ncnn32)cc1 (centres undefined)	nt	i	92
Cc1cc2nc3c(=O)[nH]c(=O)nc-3n(CC(O)C(O)C(O)CO)c2cc1C (centres undefined)	nt	i	172.5
COc1c(O)cc2c(=O)oc3c(OC)c(O)cc4c(=O)oc1c2c34	i	75.3	i
Nc1cccc(NC(=O)c2cccc(S(=O)(=O)Nc3cccc(N)c3)c2)c1	i	i	i
O=C(Nc1cccc(C(=O)Nc2ccc(S(=O)(=O)O)c3cc(S(=O)(=O)O)cc(S(=O)(=O)O)c23)c1)Nc1cccc(C(=O)Nc2ccc(S(=O)(=O)O)c3cc(S(=O)(=O)O)cc(S(=O)(=O)O)c23)c1	86	i	i
Cc1cc(C)nc(SCc2cc(=O)c(OC(=O)C3c4ccccc4Oc4ccccc43)co2)n1	93	i	i
CCONC(=O)COc1ccc(Oc2ccccc2)cc1	nt	i	i
Cc1ccc(Nc2nc(Nc3cccc(F)c3)nc3nccnc23)c(C)c1	nt	i	52
COc1ccc(N2C(=O)CSC2c2cccc(NC(=O)c3cccc(F)c3)c2)cc1 (centres undefined)	i	i	i
CCn1c(=NC(=O)c2ccc3ncsc3c2)sc2cc(Br)ccc21	i	i	i
CCc1nc(SCc2ncc(C(C)(C)C)o2)n[nH]1	nt	i	i
SMILES	mcGAS lum	hcGAS inh	NPYLR7 agonist
CCc1cccc2c(C(CC(=O)NCCCN3CCOCC3)c3cccc(C(F)(F)F)c3)c[nH]c12 (centres undefined)	i	i	nt
CC1=NN(Cc2cc(C)ccc2C)c2nc3c(c(=O)n(Cc4cc(C)ccc4C)c(=O)n3C)n2C1	i	i	i
CN=c1scc(-c2ccccc2Cl)n1/N=C\c1cccc(OC)c1O	nt	i	i
COc1cccc(CNC2CC2)c1OCc1nc(CO)cs1	nt	i	46.2
Cc1nc(Sc2nnc3ccccn23)c2c3c(sc2n1)CCCC3	i	i	43.2
CCN1CCc2c(sc(NC(=O)c3ccccc3)c2-c2nc3ccccc3s2)C1	i	i	91
O=c1oc2c(CN3CCN(CCO)CC3)c(O)ccc2cc1-c1ccccc1	i	i	i
CCOC(=O)N1CCc2c(sc(NC(=O)C(C)C)c2-c2nc3ccccc3s2)C1	nt	i	i
COc1cc2oc(=O)cc(C)c2c(OC)c1OC(C)=O	nt	i	i
COc1ccc(CNC(=O)c2sc3nc4c(c(C(F)(F)F)c3c2N)CN(C(C)=O)CC4)cc1	nt	i	i
COc1ccc(-n2cc(CN(C)CC3COCCO3)c(-c3cccc(F)c3)n2)cc1 (centres undefined)	nt	i	i
Nc1nc(Cl)nc2c1ncn2[C@@H]1O[C@H](COP(=O)(O)OP(=O)(O)OP(=O)(O)O)[C@H](O)C1O (some centres undefined)	i	i	128.7
CCOC(=O)C(C#N)=CNc1nc(C(C)=O)cs1	64	53	i
Cc1ccn2c(NC(=O)CCC3CCCC3)c(-c3ccc(Cl)cc3)nc2c1	i	i	i
O=C(CCl)Nc1cc([N+](=O)[O-])ccc1Cl	52	i	i
CCc1ocnc1C(=O)N(C)CC1Cc2ccccc2CN1C (centres undefined)	nt	i	i
O=C(O)c1ccccc1OP(=O)(O)O	60.9	i	i
c1cnc(O[C@@H]2CO[C@H]3[C@@H]2OC[C@@H]3n2nnnc2Sc2ncccn2)nc1	i	i	i
Cc1cc2nc3c(=O)[nH]c(=O)nc-3n(C)c2cc1C=O	nt	i	i
COC(=O)CC(C)(C)NCc1nc(C)cs1	nt	i	i
CC(C)NCC(O)c1ccc(O)c(O)c1 (centres undefined)	i	i	i
CCOC(=O)CCC(=O)N1CCN(c2ncccc2C(=O)NCC2CCCO2)CC1 (centres undefined)	i	i	i
CN(C)C(N)=NCCC[C@H](N)C(=O)O	i	i	i
CCn1nccc1NC(=O)c1ccccc1OCc1ccccc1	i	i	i
CCOc1cccc(/C=C(/C#N)c2nc(C)cs2)c1OC(F)F	nt	i	i
SMILES	mcGAS lum	hcGAS inh	NPYLR7 agonist
COC(=O)c1ccc(COC(CN2CCN(C(=O)c3ccc(Cl)cc3)CC2)c2ccc(Cl)cc2)cc1 (centres undefined)	i	i	nt
CCOC(=O)N1CCN(C(c2ccc(C(C)C)cc2)C2Sc3nc(C)nn3C2=O)CC1 (centres undefined)	nt	i	i
CN(c1ccccc1)S(=O)(=O)c1cccc(NC(=O)CCl)c1	55	i	i
O=S(=O)(c1ccccc1)c1cnc2ccccc2c1Nc1ccccc1	i	i	i
Cc1nc(=O)c(-c2ccccc2)c(C)n1-c1ccccc1O	i	i	80
COc1cccc2c1C(=O)c1c(O)c3c(c(O)c1C2=O)C[C@@](O)(C(=O)CO)C[C@@H]3O[C@H]1C[C@H](N)[C@@H](O)[C@H](C)O1	nt	47.7	i
Cc1ccc(NC(C)C(=O)Nc2ccc3c(c2)OCCO3)cc1 (centres undefined)	nt	i	i
Nc1ccc2c3c(cccc13)C(=O)N(c1ccccc1)C2=O	nt	i	76
COc1ccc(S(=O)(=O)Oc2ccccc2CN(C(=O)Nc2ccccc2OC)C2CC2)cc1	i	i	i
COc1cc(/C=C(\C#N)C(=O)c2ccc(O)c(O)c2)cc(I)c1O	i	i	191.0
O=C(CNCc1ccco1)N1CC(=O)N(c2cccc(Cl)c2)C1	nt	i	i
CC(=O)c1ccc(C(=O)N2CCCC(CCC(=O)NCc3ccccc3Cl)C2)cc1 (centres undefined)	nt	i	i
N#Cc1cccc(C(=O)N2CCN(C(c3ccccc3)c3ccc(Br)cc3)CC2)c1 (centres undefined)	i	i	42
COc1ccc2nc3cc(Cl)ccc3c(Nc3cc(CN4CCCC4)c(O)c(CN4CCCC4)c3)c2n1	nt	45	i
COc1ccc(OC)c(CN(Cc2ccco2)C(=O)C(OC(C)=O)c2ccccc2)c1 (centres undefined)	i	i	i
